Consider 24 compounds from PubChem BioAssay (NCATS).

Values without a mark were called inactive. Records with an inconclusive call do not appear. The source made the active and inactive calls. Unless noted, calls follow the shape of the dose curve; as a rule, active = well fitted curve in the direction sought with a large enough effect; inconclusive = small, poorly fitted or top-dose-only effect, or another doubt; inactive = no such curve, though single readings can be large; an effect the other way counts as inactive or inconclusive. Some results are limits rather than exact numbers.

In experiment [1] the target is Glucocorticoid receptor (Homo sapiens) (UniProt P04150). The experiment can be described thus: GR-GFP Redistribution (AID 450;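 active = compounds whose dose series gives a full or clear partial fitted curve of increased nuclear translocation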; also: potency is read from the fitted curve at half-maximal effect).
Experiment [2] has the same target. The experiment is described as follows: GR-EFC Redistribution (AID 451; calls by dose curve; also: potency is read from the fitted curve at half-maximal effect). The following applies: CHO-K1 GR-EFC translocation, beta-gal luminescence, 2 h. A digest of the protocol: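 CHO-K1 cells expressing nuclear EA and GR-ED fragments of b-gal; compounds titrated up to 46 uM final, 2 h at 37 C. GR nuclear translocation read as complemented b-gal luminescence after 1 h RT detection.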

In experiment [3] the target is Mitogen-activated protein kinase 10 (Mus musculus) (UniProt Q61831). The experiment can be described thus: JNK3 AlphaScreen Assay (AID 530; active = well fitted curve in either direction with a large enough effect, not every such curve was filed as active;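 also: kinase came from lysate of stimulated human HepG2 cells; signal reports phosphorylation of biotinylated GST-cJun 1-79 at Ser73 with 10 µM ATP; series mostly up to about 57 µM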). A digest of the protocol: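 Pre-activated (IL-1β/TNFα) JNK3 in HepG2 lysates phosphorylates biotin-GST-cJun(1-79), 10 uM ATP; anti-phospho-cJun(Ser73) AlphaScreen read at room temperature, pH 7.6 Tris buffer. Compounds pre-incubated 15 min as titrations.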

The target in experiment [4] is 3',5'-cyclic-AMP phosphodiesterase 4B (Homo sapiens) (UniProt Q07343). The experiment can be described thus: qHTS Assay for Inhibitors of PDE-IV (AID 607; active = well fitted activation curve with a large enough effect in the main read-out, with a control signal flat, not every such curve was filed as active; also: potency is read from the fitted curve at half-maximal effect). A digest of the protocol: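 HEK293 ACTOne cells with CNG channel (1000/well), endogenous PDE4; membrane potential dye, compounds up to 22.9 uM final. Fluorescence Ex 535/Em 590; RO 20-1724 (100 uM final) as reference.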
On the technique in general: Quantitative high-throughput screening tests each substance at several concentrations.

For experiment [5], the target named is Cytochrome P450 2C9 (Homo sapiens) (UniProt P11712). The experiment can be described thus: qHTS Assay for Inhibitors and Substrates of Cytochrome P450 2C9 (AID 883). Also: nearly all actives have a fitted effect of over 60% in size. Also: potency is read from the fitted curve at half-maximal effect. A digest of the protocol: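 10nM CYP2C9 + 100uM Luciferin-H (=KM), 25mM KPO4; cpd 10 min 37C; NADPH regen, 60 min 37C; stop/detect with P450 Glo-Buffer 20 min; luminescence. Norm. to 57uM sulphaphenazole as full inhibition.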

Experiment [6] deals with Cytochrome P450 3A4 (Homo sapiens) (UniProt P08684). The experiment is described as follows: qHTS Assay for Activators of Cytochrome P450 3A4 (AID 885). Also: nearly all actives have a fitted effect of over 65% in size. A digest of the protocol: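 Human CYP3A4 (20 nM) with Luciferin-PPXE at 25 uM (its KM) in 200 mM KPO4; 10 min compound preincubation, then NADPH regeneration and 60 min reaction at RT. Luciferin read by luminescence; normalized to 57 uM ketoconazole full inhibition.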

In experiment [7] the target is Cytochrome P450 2D6 (Homo sapiens) (UniProt P10635). The experiment is described as follows: qHTS Assay for Inhibitors and Substrates of Cytochrome P450 2D6 (AID 891).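 Also: luciferin methyl ether substrate demethylated by CYP2D6 with NADPH regeneration; nearly all actives have a fitted effect of over 60% in size.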 The method in brief:
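Human CYP2D6 (5 nM) with 30 uM Luciferin-ME EGE (at Km) in 100 mM KPO4, compound preincubated 10 min, then NADPH regeneration system for 60 min at room temperature. Luciferin read by luminescence; normalized to 1.43 uM quinidine.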

Experiment [8] concerns the target DNA dC->dU-editing enzyme APOBEC-3G (Homo sapiens) (UniProt Q9HC16). The experiment is described as follows: qHTS for inhibitors of Vif-A3G interactions: Validation (AID 588379). A digest of the protocol:
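HeLa cells stably expressing Vif and A3G-eYFP, 700 cells/well, incubated overnight at 37 deg C, then exposed to compound overnight at 37 deg C. Inhibition of Vif-mediated degradation read as increased yellow fluorescence (Ex 488/Em 500-530) by laser-scanning cytometry.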

Experiment [9] addresses Cytochrome P450 2C19 (Homo sapiens) (UniProt P33261). The experiment can be described thus: qHTS Assay for Inhibitors and Substrates of Cytochrome P450 2C19 (AID 899). Also: nearly all actives have a fitted effect of over 60% in size. Also: potency is read from the fitted curve at half-maximal effect. The method in brief: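 Luminescent read-out of luciferin formed from Luciferin-H EGE (10uM, equal to KM). Enzyme 5nM in 50mM KPO4; compound added, 10 min at 37C, then NADPH regenerating system for 60 min at 37C. Full inhibition defined by 57uM ketoconazole.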

Experiment [10] deals with Tyrosyl-DNA phosphodiesterase 1 (Homo sapiens) (UniProt Q9NUW8). The experiment is described as follows: Confirmation Assay for Inhibitors of Tyrosyl-DNA Phosphodiesterase (TDP1) (AID 489007). Also: potency is read from the fitted curve at half-maximal effect; nearly all actives have a fitted effect of over 40% in size. The following applies: recombinant human TDP1 enzymatic activity, dose-response. A digest of the protocol: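 Tdp1 1 nM + cpd, 15 min RT; add biotin/phosphotyrosine-FITC oligo 15 nM, 5 min RT; add AS donor/acceptor beads 10 ug/ml, 10 min RT; read AlphaScreen. No-enzyme wells = max signal.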

Experiment [11] is described as follows: qHTS Assay for Identification of Small Molecule Agonists for Hypoxia Response Element Signaling Pathway (AID 914; active = well fitted activation curve with a large enough effect in the signal ratio, with a control signal flat, not every such curve was filed as active; the % refers to the signal ratio; also: potency is read from the fitted curve at half-maximal effect). The following applies: ME-180 (cervical carcinoma) HRE-bla reporter, beta-lactamase ratio, CoCl2, 17 h; activation: stronger effect = higher value. The method in brief:
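ME-180 cells carrying an HRE-driven beta-lactamase reporter were treated with compounds in a titration series plus an EC50 level of CoCl2 for 17 h at 37 degrees Celsius; CCF4 readout as the 460nm/530nm ratio gave AC50 values.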

Experiment [12] concerns the target Tumor susceptibility gene 101 protein (Homo sapiens) (UniProt Q99816). The experiment is described as follows: qHTS Assay for Iinhibitors of HIV-1 Budding by Blocking the Interaction of PTAP/TSG101: Hit Validation (AID 651600). Also: nearly all actives have a fitted effect of over 70% in size. A digest of the protocol:
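Compounds are added to the Tsg101 binding domain (10 uM final) in pH 7.5 HEPES buffer. FITC-PTAP peptide follows at 50 nM final. After 20 min at r.t., polarized FITC emission is measured.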

Glucocorticoid receptor (Homo sapiens), sequence (P04150 whole entry, looked up, the tested form may be a part): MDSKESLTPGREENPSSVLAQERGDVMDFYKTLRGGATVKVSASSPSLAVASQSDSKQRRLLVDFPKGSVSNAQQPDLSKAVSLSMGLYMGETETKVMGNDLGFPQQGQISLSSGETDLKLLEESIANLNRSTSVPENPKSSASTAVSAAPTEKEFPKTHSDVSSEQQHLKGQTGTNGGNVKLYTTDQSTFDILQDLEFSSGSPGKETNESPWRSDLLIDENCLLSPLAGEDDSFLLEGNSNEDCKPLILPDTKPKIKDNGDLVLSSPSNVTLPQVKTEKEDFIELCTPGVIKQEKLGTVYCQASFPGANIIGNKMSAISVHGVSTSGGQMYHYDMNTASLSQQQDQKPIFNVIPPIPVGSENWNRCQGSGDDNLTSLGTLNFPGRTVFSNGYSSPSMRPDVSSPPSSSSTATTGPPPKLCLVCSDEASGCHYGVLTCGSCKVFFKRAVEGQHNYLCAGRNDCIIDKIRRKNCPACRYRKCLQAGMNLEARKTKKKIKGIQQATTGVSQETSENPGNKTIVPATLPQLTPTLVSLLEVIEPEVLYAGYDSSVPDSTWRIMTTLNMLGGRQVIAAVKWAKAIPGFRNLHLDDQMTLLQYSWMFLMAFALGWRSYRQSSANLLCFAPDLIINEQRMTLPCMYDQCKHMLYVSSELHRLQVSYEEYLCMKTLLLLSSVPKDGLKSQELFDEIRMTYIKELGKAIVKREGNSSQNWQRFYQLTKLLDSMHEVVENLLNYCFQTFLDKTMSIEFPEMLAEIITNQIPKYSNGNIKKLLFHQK
3',5'-cyclic-AMP phosphodiesterase 4B (Homo sapiens), sequence (Q07343 whole entry, looked up): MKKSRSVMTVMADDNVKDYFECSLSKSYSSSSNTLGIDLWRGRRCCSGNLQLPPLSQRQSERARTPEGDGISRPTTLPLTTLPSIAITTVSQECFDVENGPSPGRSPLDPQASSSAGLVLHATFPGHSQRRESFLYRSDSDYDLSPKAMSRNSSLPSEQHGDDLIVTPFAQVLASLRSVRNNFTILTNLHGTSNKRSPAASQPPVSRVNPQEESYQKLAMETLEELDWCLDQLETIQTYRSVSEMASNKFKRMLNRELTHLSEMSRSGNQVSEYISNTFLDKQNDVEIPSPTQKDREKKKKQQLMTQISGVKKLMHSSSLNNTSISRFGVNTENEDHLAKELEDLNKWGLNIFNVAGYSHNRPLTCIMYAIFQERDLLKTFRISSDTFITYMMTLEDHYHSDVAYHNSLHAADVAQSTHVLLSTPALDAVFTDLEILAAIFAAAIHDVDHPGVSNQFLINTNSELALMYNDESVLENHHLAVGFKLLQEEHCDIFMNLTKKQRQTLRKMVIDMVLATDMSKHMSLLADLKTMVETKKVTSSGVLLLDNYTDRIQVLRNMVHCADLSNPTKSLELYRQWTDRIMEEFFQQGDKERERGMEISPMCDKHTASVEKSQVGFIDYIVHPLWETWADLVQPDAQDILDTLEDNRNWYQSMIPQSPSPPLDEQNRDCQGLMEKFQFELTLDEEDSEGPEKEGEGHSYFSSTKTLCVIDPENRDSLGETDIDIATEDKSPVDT
Cytochrome P450 2C19 (Homo sapiens), sequence (P33261 whole entry, looked up): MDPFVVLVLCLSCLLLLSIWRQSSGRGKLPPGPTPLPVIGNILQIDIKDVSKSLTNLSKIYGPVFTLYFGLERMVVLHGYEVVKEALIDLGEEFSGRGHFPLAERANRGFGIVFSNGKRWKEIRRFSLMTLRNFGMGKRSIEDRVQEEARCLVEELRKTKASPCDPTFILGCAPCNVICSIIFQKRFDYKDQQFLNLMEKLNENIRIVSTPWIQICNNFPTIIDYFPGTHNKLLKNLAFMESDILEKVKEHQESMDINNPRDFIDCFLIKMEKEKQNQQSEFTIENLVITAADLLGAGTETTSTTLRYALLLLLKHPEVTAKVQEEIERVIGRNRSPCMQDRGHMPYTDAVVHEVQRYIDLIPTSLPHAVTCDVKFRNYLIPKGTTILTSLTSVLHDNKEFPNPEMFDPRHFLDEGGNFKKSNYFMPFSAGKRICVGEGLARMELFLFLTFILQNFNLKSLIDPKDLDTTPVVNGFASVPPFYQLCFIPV
Cytochrome P450 2C9 (Homo sapiens), sequence (P11712 whole entry, looked up): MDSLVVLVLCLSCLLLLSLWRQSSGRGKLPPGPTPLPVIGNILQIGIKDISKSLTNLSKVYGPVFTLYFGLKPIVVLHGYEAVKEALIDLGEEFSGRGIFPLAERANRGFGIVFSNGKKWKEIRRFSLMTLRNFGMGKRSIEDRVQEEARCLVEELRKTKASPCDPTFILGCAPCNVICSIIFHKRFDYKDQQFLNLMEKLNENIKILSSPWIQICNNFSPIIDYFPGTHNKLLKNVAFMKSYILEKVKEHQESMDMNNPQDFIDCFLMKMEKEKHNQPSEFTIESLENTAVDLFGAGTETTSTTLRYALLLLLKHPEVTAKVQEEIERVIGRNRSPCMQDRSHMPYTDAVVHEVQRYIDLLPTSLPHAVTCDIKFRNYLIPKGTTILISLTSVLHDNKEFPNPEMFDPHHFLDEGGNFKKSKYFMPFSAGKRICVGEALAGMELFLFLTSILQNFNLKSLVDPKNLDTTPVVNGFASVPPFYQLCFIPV
Cytochrome P450 2D6 (Homo sapiens), sequence (P10635 whole entry, looked up): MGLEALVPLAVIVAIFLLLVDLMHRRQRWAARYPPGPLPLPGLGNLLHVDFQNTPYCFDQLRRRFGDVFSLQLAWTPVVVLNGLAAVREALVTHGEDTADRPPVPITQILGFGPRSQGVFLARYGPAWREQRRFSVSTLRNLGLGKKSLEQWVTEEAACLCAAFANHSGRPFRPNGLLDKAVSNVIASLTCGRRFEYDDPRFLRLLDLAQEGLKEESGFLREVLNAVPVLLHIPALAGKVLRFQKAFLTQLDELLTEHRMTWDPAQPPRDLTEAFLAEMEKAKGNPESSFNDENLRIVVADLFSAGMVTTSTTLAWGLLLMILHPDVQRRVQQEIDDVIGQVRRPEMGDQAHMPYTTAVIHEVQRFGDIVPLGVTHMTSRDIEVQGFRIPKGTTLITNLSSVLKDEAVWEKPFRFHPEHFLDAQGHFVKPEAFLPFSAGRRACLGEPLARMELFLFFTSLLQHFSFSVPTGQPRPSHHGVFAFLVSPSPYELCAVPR
Tyrosyl-DNA phosphodiesterase 1 (Homo sapiens), sequence (Q9NUW8 whole entry, looked up): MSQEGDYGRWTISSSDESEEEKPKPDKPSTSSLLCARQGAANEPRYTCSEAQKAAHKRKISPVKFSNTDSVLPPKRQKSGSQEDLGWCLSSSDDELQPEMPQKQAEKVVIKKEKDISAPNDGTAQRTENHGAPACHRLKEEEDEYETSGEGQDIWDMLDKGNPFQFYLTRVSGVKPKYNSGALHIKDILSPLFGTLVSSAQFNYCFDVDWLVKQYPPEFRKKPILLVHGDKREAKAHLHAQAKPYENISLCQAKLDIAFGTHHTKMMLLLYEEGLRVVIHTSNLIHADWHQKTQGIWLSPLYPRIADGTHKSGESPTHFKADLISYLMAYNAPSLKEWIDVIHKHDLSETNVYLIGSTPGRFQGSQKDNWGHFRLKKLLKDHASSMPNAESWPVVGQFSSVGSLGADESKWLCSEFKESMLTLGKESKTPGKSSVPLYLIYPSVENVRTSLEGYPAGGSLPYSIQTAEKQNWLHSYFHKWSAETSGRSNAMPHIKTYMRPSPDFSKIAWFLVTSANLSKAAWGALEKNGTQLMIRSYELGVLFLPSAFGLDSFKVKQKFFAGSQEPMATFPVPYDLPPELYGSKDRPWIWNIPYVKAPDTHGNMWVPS
DNA dC->dU-editing enzyme APOBEC-3G (Homo sapiens), sequence (Q9HC16 whole entry, looked up): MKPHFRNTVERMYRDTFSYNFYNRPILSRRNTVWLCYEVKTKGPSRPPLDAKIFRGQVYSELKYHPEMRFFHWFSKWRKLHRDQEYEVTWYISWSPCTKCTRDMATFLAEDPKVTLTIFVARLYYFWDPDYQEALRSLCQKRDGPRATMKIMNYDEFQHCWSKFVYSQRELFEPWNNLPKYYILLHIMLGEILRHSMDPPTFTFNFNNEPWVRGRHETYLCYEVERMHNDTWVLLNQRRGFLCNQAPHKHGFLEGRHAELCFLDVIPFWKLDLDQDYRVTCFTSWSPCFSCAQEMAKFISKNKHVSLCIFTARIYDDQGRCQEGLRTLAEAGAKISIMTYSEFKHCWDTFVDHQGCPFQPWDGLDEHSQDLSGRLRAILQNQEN
Cytochrome P450 3A4 (Homo sapiens), sequence (P08684 whole entry, looked up): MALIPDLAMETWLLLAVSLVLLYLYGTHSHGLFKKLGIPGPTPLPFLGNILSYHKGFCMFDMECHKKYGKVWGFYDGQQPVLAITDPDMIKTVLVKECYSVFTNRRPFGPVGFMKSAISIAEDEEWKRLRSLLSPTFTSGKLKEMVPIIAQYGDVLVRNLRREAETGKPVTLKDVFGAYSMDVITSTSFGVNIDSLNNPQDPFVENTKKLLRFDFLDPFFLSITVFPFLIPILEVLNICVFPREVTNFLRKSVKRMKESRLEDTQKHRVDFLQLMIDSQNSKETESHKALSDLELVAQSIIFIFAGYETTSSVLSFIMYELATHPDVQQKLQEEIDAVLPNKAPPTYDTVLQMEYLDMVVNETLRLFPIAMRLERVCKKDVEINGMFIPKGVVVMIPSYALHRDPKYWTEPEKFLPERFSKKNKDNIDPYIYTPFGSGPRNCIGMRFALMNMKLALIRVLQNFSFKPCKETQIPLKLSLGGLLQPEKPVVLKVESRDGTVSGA
Tumor susceptibility gene 101 protein (Homo sapiens), sequence (Q99816 whole entry, looked up, the tested form may be a part): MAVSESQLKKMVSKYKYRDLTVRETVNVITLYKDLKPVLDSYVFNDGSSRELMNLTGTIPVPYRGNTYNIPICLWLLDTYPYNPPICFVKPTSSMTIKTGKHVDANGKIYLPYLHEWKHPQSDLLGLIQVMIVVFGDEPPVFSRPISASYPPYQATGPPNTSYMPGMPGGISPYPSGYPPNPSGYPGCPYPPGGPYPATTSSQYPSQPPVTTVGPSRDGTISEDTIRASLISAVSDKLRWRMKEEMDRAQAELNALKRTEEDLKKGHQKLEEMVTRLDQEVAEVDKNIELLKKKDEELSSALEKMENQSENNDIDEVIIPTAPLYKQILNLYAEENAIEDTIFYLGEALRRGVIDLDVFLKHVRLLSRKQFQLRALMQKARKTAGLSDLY

As for `COc1cc([C@@H]2Oc3cc([C@H]4Oc5cc(O)cc(O)c5C(=O)[C@H]4O)ccc3O[C@H]2CO)ccc1O`, the Potency in experiment [1] was over 46 µM; in experiment [2], over 46 µM; in experiment [5], 2.51 µM (active). Further, the Potency entry in experiment [3], in [4], in experiment [6] and in experiment [7] was “inactive” each time. Besides, in [8], the outcome was inactive.
Take `CC(C)C1=CC2=CC[C@H]3[C@@](C)(CCC[C@]3(C)C(=O)O)[C@@H]2CC1`: the values for the Potency in experiment [1], in [2] and in [5] were over 46 µM, over 46 µM and 12.6 µM (active), respectively. The Potency entry in experiment [3], in [4] and in experiment [7] was “inactive” each time.
With `NCCC[C@@H](CC(=O)N[C@@H]1CCCC[C@H]1C(=O)N[C@H](CC(=O)N[C@@H](CCC(=O)O)CC(=O)O)Cc1ccccc1)NC(=O)C[C@H](Cc1c[nH]c2ccccc12)NC(=O)[C@@H]1CNCC[C@H]1N`, the Potency is over 46 µM in [2] and 1.58 µM (active) in experiment [4]. Besides, the Potency result in [5], in experiment [7] and in experiment [9] was “inactive” each time.
Turning to `CC(C)C[C@@H](CC(=O)N[C@@H](CCCN)CC(=O)N[C@@H]1CCCC[C@H]1C(=O)N[C@H](CC(=O)N[C@@H](CCC(=O)O)CC(=O)O)Cc1c[nH]c2ccccc12)NC(=O)[C@@H]1CNCC[C@H]1N`, the Potency in experiment [2] was over 46 µM. The Potency entry in experiment [3], in [4], in [5], in [7] and in experiment [9] was “inactive” throughout.
`CC(C)C[C@@H](CC(=O)N[C@@H](CCCN)CC(=O)N[C@@H]1CCNC[C@H]1C(=O)N[C@H](CC(=O)N[C@@H](CCC(=O)O)CC(=O)O)CC(C)C)NC(=O)[C@@H]1CNCC[C@H]1N`: in experiment [2], the Potency is over 46 µM. Further, the Potency result in experiment [3], in [4], in experiment [7] and in experiment [9] was “inactive” in each case.
As to `CC(C)C[C@@H](CC(=O)N[C@@H](CCCN)CC(=O)N[C@@H]1CCNC[C@H]1C(=O)N[C@H](CC(=O)N[C@@H](CCC(=O)O)CC(=O)O)CC(C)C)NC(=O)[C@@H]1CCCC[C@H]1N`, the values for the Potency in [2] and in experiment [9] were over 46 µM and 15.8 µM (active), respectively. In addition, the Potency entry in experiment [4] and in [7] was “inactive” throughout.
With `NCCC[C@@H](CC(=O)N[C@@H]1CCNC[C@H]1C(=O)N[C@H](CC(=O)N[C@@H](CCC(=O)O)CC(=O)O)Cc1ccccc1)NC(=O)C[C@H](CO)NC(=O)[C@@H]1CNCC[C@H]1N`, the Potency in experiment [2] was over 46 µM. In addition, the Potency entry in experiment [4] and in experiment [7] was “inactive” throughout.
As to `NCCC[C@@H](CC(=O)N[C@@H]1CCCC[C@H]1C(=O)N[C@H](CC(=O)N[C@@H](CCC(=O)O)CC(=O)O)Cc1ccccc1)NC(=O)C[C@H](Cc1ccccc1)NC(=O)[C@@H]1CNCC[C@H]1N`, in [2], the Potency was over 46 µM. Besides, the Potency result in [4], in [5], in [7] and in [9] was “inactive” throughout.
As to `CC(C)[C@@H](CC(=O)N[C@@H]1CCCC[C@H]1C(=O)N[C@H](CC(=O)N[C@@H](CCC(=O)O)CC(=O)O)Cc1c[nH]c2ccccc12)NC(=O)C[C@H](CO)NC(=O)[C@@H]1CCCC[C@H]1N`, the Potency in [2] was over 46 µM. Besides, the Potency result in experiment [3], in [4], in [5], in experiment [7] and in [9] was “inactive” in each case.
Take `CC(C)C[C@@H](CC(=O)N[C@H](CC(=O)N[C@@H]1CCCC[C@H]1C(=O)N[C@H](CC(=O)N[C@@H](CCC(=O)O)CC(=O)O)Cc1ccccc1)C(C)C)NC(=O)[C@@H]1CCCC[C@H]1N`: the Potency in experiment [2] was over 46 µM. For the same compound, the Potency entry in experiment [3], in experiment [4], in [7] and in [9] was “inactive” throughout.
For `COc1ccc(-c2coc3ccc(O[C@@H]4O[C@@H](COC(C)=O)[C@@H](OC(C)=O)[C@@H](OC(C)=O)[C@H]4OC(C)=O)c(OC(C)=O)c3c2=O)cc1`, the Potency in experiment [1] and in experiment [2] was over 46 µM each time. Also, the Potency entry in experiment [5] and in experiment [7] was “inactive” in each case.
With `COc1ccc(S(=O)(=O)N2Cc3ccccc3CC2C(=O)O)cc1` (stereo not drawn), the Potency in experiment [10] was 12.6 µM (active).
As to `COc1ccc(S(=O)(=O)NCc2cccs2)cc1`, the Potency in experiment [10] is 112 µM (active).
As for `CC(C)C[C@@H](CC(=O)N[C@@H](CCC(=O)O)CC(=O)O)NC(=O)[C@@H]1CCCC[C@H]1NC(=O)C[C@@H](NC(=O)C[C@H](Cc1ccccc1)NC(=O)[C@@H]1CNCC[C@H]1N)C(C)C`, the Potency in experiment [2] was over 46 µM. Further, the Potency entry in [3], in [4], in experiment [5], in [7] and in [9] was “inactive” in each case.
As to `OCc1ccncc1.OCc1ccncc1.[Cl][Pt]([Cl])([Cl])[Cl]`, the Potency in experiment [1] was over 46 µM. Besides, the Potency result in experiment [4] was “inactive”.
Regarding `CC1(C)Cc2c(C#N)c(NCc3ccco3)nc(-c3ccco3)c2CO1`, the Potency is over 20.6 µM in experiment [1] and 2 µM (active) in [11].
Regarding `NCCC[C@@H](CC(=O)N[C@@H]1CCNC[C@H]1C(=O)N[C@H](CC(=O)N[C@@H](CCC(=O)O)CC(=O)O)Cc1ccccc1)NC(=O)C[C@H](Cc1c[nH]c2ccccc12)NC(=O)[C@@H]1CCCC[C@H]1N`, the Potency in [2] is over 46 µM. Also, the Potency result in [3], in experiment [4], in experiment [7] and in experiment [9] was “inactive” in each case.
As for `CC(C)C[C@@H](CC(=O)N[C@H](CC(=O)N[C@@H]1CCNC[C@H]1C(=O)N[C@H](CC(=O)N[C@@H](CCC(=O)O)CC(=O)O)Cc1c[nH]c2ccccc12)C(C)C)NC(=O)[C@@H]1CCCC[C@H]1N`, the Potency in experiment [2] is over 46 µM. Besides, the Potency entry in [4] and in experiment [7] was “inactive” in each case.
For the compound `NCCC[C@@H](CC(=O)N[C@@H]1CCCC[C@H]1C(=O)N[C@H](CC(=O)N[C@@H](CCC(=O)O)CC(=O)O)Cc1ccccc1)NC(=O)C[C@H](Cc1ccccc1)NC(=O)[C@@H]1CCCC[C@H]1N`, in experiment [2], the Potency is over 46 µM. The Potency entry in experiment [4], in experiment [7] and in [9] was “inactive” in each case.
Consider `C=C/C(=C\C)C[C@@H](CC(=O)N[C@@H](CCC(=O)O)CC(=O)O)NC(=O)[C@@H]1CNCC[C@H]1NC(=O)C[C@@H](NC(=O)C[C@H](Cc1ccccc1)NC(=O)[C@@H]1CCCC[C@H]1N)C(C)C`, for which, in experiment [2], the Potency is over 46 µM. The Potency result in [3], in experiment [4], in [7] and in [9] was “inactive” throughout.
On to `CN[C@@H]1[C@H](O)[C@H](NC)[C@@H]2O[C@]3(O)C(=O)C[C@@H](C)O[C@H]3O[C@@H]2[C@H]1O`, for which the Potency in [1] was over 46 µM. The Potency entry in [3] and in experiment [4] was “inactive” each time.
As for `CCN(CC)C(=O)c1sc2nc(-c3cccs3)cc(-c3cccs3)c2c1N`, the Potency in experiment [1] was over 20.6 µM. In experiment [12], the Potency entry is “inactive”.
As for `CC(C)C[C@@H](CC(=O)N[C@H](CC(=O)N[C@@H]1CCCC[C@H]1C(=O)N[C@H](CC(=O)N[C@@H](CCC(=O)O)CC(=O)O)Cc1ccccc1)C(C)C)NC(=O)[C@@H]1CNCC[C@H]1N`, the Potency in [2] was over 46 µM. Moreover, the Potency result in experiment [4] and in experiment [7] was “inactive” each time.
As to `NCCC[C@@H](CC(=O)N[C@@H]1CCCC[C@H]1C(=O)N[C@H](CC(=O)N[C@@H](CCC(=O)O)CC(=O)O)Cc1ccccc1)NC(=O)C[C@H](Cc1c[nH]c2ccccc12)NC(=O)[C@@H]1CCCC[C@H]1N`, the Potency in experiment [2] is over 46 µM. For the same compound, the Potency entry in [4], in experiment [7] and in [9] was “inactive” each time.
